Laboratory results as given in PubChem BioAssay (NCI).
Compounds without any hit were thinned out: in the full panel of roughly 83,000, 20% have a hit.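 Step 1: grow cells in 96-well plates. Step 2: add test compound at a single concentration. Step 3: incubate 48 h. Step 4: record percent growth.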 Calls of active or inactive are those of the source. The calls were made as follows: active = growth percent below 10; inactive = the rest.

Columns and labels:
Test in all cases: NCI-60 one-dose screen, 48 h (100 = growth as untreated, 0 = no growth, -100 = all killed)
Conditions in all cases: 10 µM unless noted
SK-MEL-2 melanoma = system: SK-MEL-2 melanoma
EKVX NSCLC = system: EKVX NSCLC
SN12C renal = system: SN12C renal
UO-31 renal = system: UO-31 renal
TK-10 renal = system: TK-10 renal
ACHN renal = system: ACHN renal
CAKI-1 renal = system: CAKI-1 renal
A498 renal = system: A498 renal
CCRF-CEM leukemia = system: CCRF-CEM leukemia
MOLT-4 leukemia = system: MOLT-4 leukemia
SR leukemia = system: SR leukemia
RPMI-8226 leukemia = system: RPMI-8226 leukemia
OVCAR-8 ovarian = system: OVCAR-8 ovarian
OVCAR-5 ovarian = system: OVCAR-5 ovarian
OVCAR-4 ovarian = system: OVCAR-4 ovarian
SK-OV-3 ovarian = system: SK-OV-3 ovarian
IGROV1 ovarian = system: IGROV1 ovarian
OVCAR-3 ovarian = system: OVCAR-3 ovarian
HS 578T breast = system: HS 578T breast
NCI/ADR-RES ovarian = system: NCI/ADR-RES ovarian

Measured: growth

CCOc1ccc(C(=O)NC(=S)Nc2ccc(S(N)(=O)=O)cc2)cc1
inactive: SK-MEL-2 melanoma 104% [100 µM] | EKVX NSCLC 101% [100 µM] | SN12C renal 100% [100 µM] | UO-31 renal 77.9% [100 µM] | TK-10 renal 92.6% [100 µM] | ACHN renal 101% [100 µM] | CAKI-1 renal 87.9% [100 µM] | A498 renal 96.6% [100 µM] | CCRF-CEM leukemia 101% [100 µM] | MOLT-4 leukemia 110% [100 µM] | SR leukemia 97.7% [100 µM] | RPMI-8226 leukemia 102% [100 µM] | OVCAR-8 ovarian 89% [100 µM] | OVCAR-5 ovarian 103% [100 µM] | OVCAR-4 ovarian 84.7% [100 µM] | SK-OV-3 ovarian 102% [100 µM] | IGROV1 ovarian 96.4% [100 µM] | OVCAR-3 ovarian 97.9% [100 µM] | HS 578T breast 89.2% [100 µM] | NCI/ADR-RES ovarian 102% [100 µM]

CSc1ccc(NC(=O)c2ccc3nnn(/C(C#N)=C/c4ccccn4)c3c2)cc1
active: SK-MEL-2 melanoma -96.3% | EKVX NSCLC -99.6% | SN12C renal -99.9% | UO-31 renal -100% | TK-10 renal -98.5% | ACHN renal -100% | CAKI-1 renal -93.5% | CCRF-CEM leukemia 6.95% | MOLT-4 leukemia 6.04% | SR leukemia -6.85% | RPMI-8226 leukemia -32.6% | OVCAR-8 ovarian -60.6% | OVCAR-5 ovarian -78.6% | OVCAR-4 ovarian -97.4% | IGROV1 ovarian -76.7% | OVCAR-3 ovarian -70.7% | NCI/ADR-RES ovarian -83.9%
inactive: A498 renal 45.1% | SK-OV-3 ovarian 25.5%

CC1=C(C(=O)c2ccccc2)C(c2cccc3ccccc23)n2c(nc3ccccc32)N1 (stereo unspecified)
inactive: SK-MEL-2 melanoma 106% | EKVX NSCLC 58.4% | SN12C renal 75.3% | UO-31 renal 81.8% | TK-10 renal 83.8% | ACHN renal 88.5% | CAKI-1 renal 55.7% | A498 renal 153% | CCRF-CEM leukemia 55.9% | MOLT-4 leukemia 52.3% | SR leukemia 43.7% | RPMI-8226 leukemia 83.9% | OVCAR-8 ovarian 38.3% | OVCAR-5 ovarian 68.4% | OVCAR-4 ovarian 75.6% | IGROV1 ovarian 86.5% | OVCAR-3 ovarian 59% | NCI/ADR-RES ovarian 43.3%

C=CC(=O)Nc1ccc(C)c(Oc2ccc(Cl)cc2)c1
inactive: SK-MEL-2 melanoma 41.8% | EKVX NSCLC 62.6% | SN12C renal 45.3% | UO-31 renal 24.4% | TK-10 renal 74% | ACHN renal 65.4% | CAKI-1 renal 61.7% | A498 renal 58.5% | CCRF-CEM leukemia 57.9% | MOLT-4 leukemia 45.3% | SR leukemia 24.3% | RPMI-8226 leukemia 23.8% | OVCAR-8 ovarian 38.5% | OVCAR-5 ovarian 64.8% | OVCAR-4 ovarian 56.2% | IGROV1 ovarian 46.4% | OVCAR-3 ovarian 36.6% | HS 578T breast 51.8% | NCI/ADR-RES ovarian 37.3%

COc1c(F)ccc(C(=O)Nc2ccc3nc(NC(=O)C4CCCN(S(=O)(=O)c5cccc(Br)c5)C4)sc3c2)c1F (stereo unspecified)
inactive: SK-MEL-2 melanoma 94.9% | EKVX NSCLC 90.9% | SN12C renal 88.4% | UO-31 renal 79.3% | TK-10 renal 118% | ACHN renal 82.9% | CAKI-1 renal 76.4% | A498 renal 112% | CCRF-CEM leukemia 89.5% | MOLT-4 leukemia 49.3% | SR leukemia 55.9% | RPMI-8226 leukemia 51.7% | OVCAR-8 ovarian 104% | OVCAR-5 ovarian 104% | OVCAR-4 ovarian 73.6% | IGROV1 ovarian 86.8% | OVCAR-3 ovarian 106% | HS 578T breast 56.6% | NCI/ADR-RES ovarian 85.3%

COCOc1ccc2c(=O)c(C)c(C(=O)N[C@@H](Cc3ccccc3)C(O)C(=O)NCCc3ccc(OC)cc3)oc2c1 (stereo partly specified)
inactive: SK-MEL-2 melanoma 118% | EKVX NSCLC 111% | SN12C renal 95.2% | TK-10 renal 116% | ACHN renal 114% | CAKI-1 renal 101% | A498 renal 136% | CCRF-CEM leukemia 105% | MOLT-4 leukemia 94.8% | RPMI-8226 leukemia 100% | OVCAR-8 ovarian 107% | OVCAR-5 ovarian 116% | OVCAR-4 ovarian 122% | SK-OV-3 ovarian 113% | IGROV1 ovarian 122% | OVCAR-3 ovarian 120% | HS 578T breast 104% | NCI/ADR-RES ovarian 107%
active: UO-31 renal -20.1%

Cn1cc(-c2cc3nc(-c4c[nH]c5ccc(Br)cc45)cc(N)n3n2)c2ccccc21
active: SK-MEL-2 melanoma -86.5% | EKVX NSCLC -79.4% | SN12C renal -73% | UO-31 renal -97.7% | TK-10 renal -90.3% | ACHN renal -98.4% | CAKI-1 renal -87.8% | A498 renal -25% | CCRF-CEM leukemia -19.6% | MOLT-4 leukemia -33.8% | SR leukemia 2.66% | RPMI-8226 leukemia -10.1% | OVCAR-8 ovarian -85.1% | OVCAR-5 ovarian -86.1% | OVCAR-4 ovarian -57% | IGROV1 ovarian -57.2% | OVCAR-3 ovarian -40% | HS 578T breast -22.5% | NCI/ADR-RES ovarian -32.8%

N#Cc1cnn(C(=O)c2ccccc2Br)c1NC(=O)c1ccc(Br)cc1Cl
inactive: SK-MEL-2 melanoma 111% | EKVX NSCLC 100% | SN12C renal 104% | UO-31 renal 85.9% | TK-10 renal 101% | ACHN renal 103% | CAKI-1 renal 94.5% | A498 renal 106% | CCRF-CEM leukemia 94.5% | MOLT-4 leukemia 99.9% | SR leukemia 78.2% | RPMI-8226 leukemia 102% | OVCAR-8 ovarian 104% | OVCAR-5 ovarian 102% | OVCAR-4 ovarian 101% | SK-OV-3 ovarian 86.7% | IGROV1 ovarian 115% | OVCAR-3 ovarian 119% | NCI/ADR-RES ovarian 98.7%

COc1cc2c(c(OC)c1OC)C(=O)CC(c1cccc(NC(=O)c3cc([N+](=O)[O-])ccc3Cl)c1)O2 (stereo unspecified)
active: ACHN renal 6.5% | OVCAR-8 ovarian -11.6%
inactive: SK-MEL-2 melanoma 15% | EKVX NSCLC 52.3% | SN12C renal 24% | UO-31 renal 29.9% | TK-10 renal 65.8% | CAKI-1 renal 20.8% | A498 renal 131% | CCRF-CEM leukemia 22.8% | MOLT-4 leukemia 14.4% | RPMI-8226 leukemia 30.3% | OVCAR-5 ovarian 67.2% | OVCAR-4 ovarian 57.2% | SK-OV-3 ovarian 57.1% | IGROV1 ovarian 12.5% | OVCAR-3 ovarian 16% | HS 578T breast 15.1%

O=C1Nc2cc(Cl)ccc2/C1=C/c1cccc(OCc2ccccn2)c1
active: SN12C renal -15% | CCRF-CEM leukemia 2.33% | MOLT-4 leukemia 4.01% | SR leukemia -0.484% | RPMI-8226 leukemia -5.52% | OVCAR-8 ovarian -21% | OVCAR-5 ovarian -7.05% | NCI/ADR-RES ovarian -16.7%
inactive: SK-MEL-2 melanoma 41% | EKVX NSCLC 15% | UO-31 renal 29.7% | TK-10 renal 35.5% | ACHN renal 16.9% | CAKI-1 renal 16.8% | A498 renal 123% | OVCAR-4 ovarian 49.1% | SK-OV-3 ovarian 52.1% | IGROV1 ovarian 17.2% | OVCAR-3 ovarian 23.5%

Cc1cc(C)cc(C(=O)Nc2cccc(-c3cn(-c4ccc(S(N)(=O)=O)cc4)nn3)c2)c1
active: TK-10 renal -9.72% | A498 renal -13.4%
inactive: SK-MEL-2 melanoma 12.8% | EKVX NSCLC 55.7% | SN12C renal 32.6% | UO-31 renal 68.2% | ACHN renal 22.5% | CAKI-1 renal 59.7% | CCRF-CEM leukemia 30.4% | MOLT-4 leukemia 25.3% | SR leukemia 51.6% | RPMI-8226 leukemia 89.8% | OVCAR-8 ovarian 18.7% | OVCAR-5 ovarian 81.5% | OVCAR-4 ovarian 42.1% | IGROV1 ovarian 15.4% | OVCAR-3 ovarian 87.4% | NCI/ADR-RES ovarian 55.9%

Brc1ccc(N/N=C/c2c[nH]c3ccc(Br)cc23)nc1
active: SK-MEL-2 melanoma -57% | EKVX NSCLC -11.8% | SN12C renal -22.6% | UO-31 renal -18.7% | TK-10 renal -16.8% | ACHN renal -22.8% | CAKI-1 renal -24.4% | A498 renal -21.3% | CCRF-CEM leukemia -37.7% | MOLT-4 leukemia -35% | SR leukemia -26.2% | RPMI-8226 leukemia -17.2% | OVCAR-8 ovarian 3.48% | OVCAR-5 ovarian -25.8% | IGROV1 ovarian -25.6% | OVCAR-3 ovarian -2.41% | HS 578T breast -17.2% | NCI/ADR-RES ovarian -24.5%
inactive: OVCAR-4 ovarian 19.6%

CNC(=O)c1cc(Oc2ccc3nc(NC(=O)Nc4cccc(OC(F)(F)F)c4)sc3c2)ccn1
inactive: EKVX NSCLC 42.8% | SN12C renal 23.4% | UO-31 renal 14.5% | CCRF-CEM leukemia 52.9% | MOLT-4 leukemia 50.9% | SR leukemia 37.3% | RPMI-8226 leukemia 51.7% | OVCAR-5 ovarian 50.6% | OVCAR-4 ovarian 30.8% | IGROV1 ovarian 28.4% | OVCAR-3 ovarian 46.2%
active: SK-MEL-2 melanoma -20.5% | TK-10 renal -33.7% | ACHN renal -2.02% | CAKI-1 renal -8.87% | A498 renal 8.49% | OVCAR-8 ovarian 6.11% | SK-OV-3 ovarian -30.7% | NCI/ADR-RES ovarian -2.64%

Cc1c(C(=O)NNC(=O)c2ccc(Cl)cc2)nnn1-c1ccc(Cl)cc1
inactive: SK-MEL-2 melanoma 106% | EKVX NSCLC 91.5% | SN12C renal 94.7% | UO-31 renal 74.1% | TK-10 renal 96.1% | ACHN renal 103% | CAKI-1 renal 87.2% | A498 renal 105% | CCRF-CEM leukemia 88.4% | MOLT-4 leukemia 85.4% | SR leukemia 84.4% | RPMI-8226 leukemia 95.7% | OVCAR-8 ovarian 104% | OVCAR-5 ovarian 93.6% | OVCAR-4 ovarian 92.4% | IGROV1 ovarian 106% | OVCAR-3 ovarian 114% | NCI/ADR-RES ovarian 91.3%

CC(=O)Nc1ccc(-c2cn(-c3cccc(C(=O)Nc4ccc(N5CCN(C)CC5)cc4)c3)nn2)cn1
inactive: SK-MEL-2 melanoma 92.5% | EKVX NSCLC 80.9% | SN12C renal 80.1% | UO-31 renal 100% | TK-10 renal 86.5% | ACHN renal 88.1% | CAKI-1 renal 98.2% | A498 renal 160% | CCRF-CEM leukemia 40% | MOLT-4 leukemia 59.8% | SR leukemia 68% | RPMI-8226 leukemia 70.4% | OVCAR-8 ovarian 81.6% | OVCAR-5 ovarian 107% | OVCAR-4 ovarian 93.4% | IGROV1 ovarian 88% | OVCAR-3 ovarian 109% | NCI/ADR-RES ovarian 89.2%
